Data on 6 molecules can be found in PubChem BioAssay (EPA / NIEHS).

Records with an inconclusive call do not appear. Activity calls are given as the source filed them. The calls were made as follows, unless noted: active = hit-call score of the fitted dose curve at least 0.9, where 1 is the maximum; inactive = score below 0.9.

For one assay, the system named is DIO1 (gene 1733). Briefly: CCTE_GLTED_hDIO1: CCTE's human Deiodinase 1 (DIO1) Inhibition Assay, Great Lakes Toxicology and Ecology Division (GLTED) Lab (AID 2283987; active = hit-call score of the fitted dose curve at least 0.9, where 1 is the maximum;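 also: isolated human DIO1 enzyme in a cell-free setup rather than cells; enzyme activity read as free iodide liberated from substrate via Sandell-Kolthoff colorimetry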). A digest of the protocol:
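Steps: human DIO1 enzyme plus test chemical, 3 h incubation; free iodide then quantified in a second Sandell-Kolthoff step by absorbance. DMSO served as negative control and baseline.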

The target in assay [1] is Nucleoli Translocation, AR (gene 367) (UniProt P10275). Briefly: UPITT_HCI_U2OS_AR_TIF2_Nucleoli_Antagonist: University of Pittsburgh U2OS Androgen Receptor-Transcriptional Intermediary Factor 2 (AR-TIF2) Antagonism High Content Imaging Assay for Nucleoli Translocation (AID 2283997; active = hit-call score of the fitted dose curve at least 0.9, where 1 is the maximum). A digest of the protocol:
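An antagonist-mode imaging screen: engineered U2OS (AR-RFP, TIF2-GFP) exposed to 20 uM compound, 0.2% DMSO. Activity reflects nucleolar red fluorescence change relative to DHT baseline.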

The target is the same in assay [2]. The assay can be described thus: UPITT_HCI_U2OS_AR_TIF2_Nucleoli_Agonist: University of Pittsburgh U2OS Androgen Receptor-Transcriptional Intermediary Factor 2 (AR-TIF2) Agonism High Content Imaging Assay for Nucleoli Translocation (AID 2283998; active = hit-call score of the fitted dose curve at least 0.9, where 1 is the maximum). A digest of the protocol: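 RFP-AR / GFP-TIF2 cells; cpds diluted in serum-free medium; single-point screen 20 uM final (0.2% DMSO), actives confirmed in triplicate; conc-response 0.195–50 uM final (0.5% DMSO). Readout: nucleolar red fluorescence, positive direction vs DMSO.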

The target of assay [3] is Ratio of Nucleoli Translocation and Cytoplasm, AR (gene 367) (UniProt P10275). Briefly: UPITT_HCI_U2OS_AR_TIF2_Nucleoli_Cytoplasm_Ratio_Antagonist: University of Pittsburgh U2OS Androgen Receptor-Transcriptional Intermediary Factor 2 (AR-TIF2) Antagonism High Content Imaging Assay for Ratio of Nucleoli Translocation and Cytoplasm (AID 2283999; active = hit-call score of the fitted dose curve at least 0.9, where 1 is the maximum;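 also: antagonists lower the DHT-driven ratio of nucleolar to cytoplasmic red signal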). A digest of the protocol: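 Read-out is the ratio of nucleolar to cytoplasmic AR-RFP fluorescence, imaged by high-content microscopy in U2OS cells coexpressing TIF2-GFP. Single-point 20 uM screen, triplicate confirmation, then 0.195–50 uM dose response; activity referenced to DHT baseline.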
Chain of Ratio of Nucleoli Translocation and Cytoplasm, AR (gene 367) (P10275 whole entry, looked up): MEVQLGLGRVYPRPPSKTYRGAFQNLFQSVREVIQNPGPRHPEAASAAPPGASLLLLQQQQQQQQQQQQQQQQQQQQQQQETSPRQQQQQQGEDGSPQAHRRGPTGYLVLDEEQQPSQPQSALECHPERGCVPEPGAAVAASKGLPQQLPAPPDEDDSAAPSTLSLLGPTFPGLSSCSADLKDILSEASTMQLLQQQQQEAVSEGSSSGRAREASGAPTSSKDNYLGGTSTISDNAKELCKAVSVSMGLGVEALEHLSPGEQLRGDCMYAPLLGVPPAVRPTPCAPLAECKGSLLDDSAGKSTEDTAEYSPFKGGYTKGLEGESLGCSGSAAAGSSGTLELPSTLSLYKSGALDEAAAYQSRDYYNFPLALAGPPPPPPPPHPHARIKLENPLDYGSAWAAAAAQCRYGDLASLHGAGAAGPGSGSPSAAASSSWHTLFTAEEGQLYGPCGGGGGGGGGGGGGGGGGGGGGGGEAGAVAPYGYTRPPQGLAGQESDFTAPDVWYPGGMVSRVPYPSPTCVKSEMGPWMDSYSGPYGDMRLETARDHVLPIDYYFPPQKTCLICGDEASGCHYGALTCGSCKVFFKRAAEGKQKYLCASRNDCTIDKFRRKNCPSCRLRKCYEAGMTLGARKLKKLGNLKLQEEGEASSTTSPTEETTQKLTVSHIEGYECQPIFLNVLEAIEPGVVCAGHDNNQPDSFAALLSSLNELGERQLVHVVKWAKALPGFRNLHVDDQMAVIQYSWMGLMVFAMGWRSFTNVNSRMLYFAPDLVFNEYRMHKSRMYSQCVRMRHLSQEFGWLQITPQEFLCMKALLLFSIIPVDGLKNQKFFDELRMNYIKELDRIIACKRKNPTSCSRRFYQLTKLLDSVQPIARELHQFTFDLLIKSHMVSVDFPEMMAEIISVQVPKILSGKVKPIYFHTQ

Assay [4] has the same target. Briefly: UPITT_HCI_U2OS_AR_TIF2_Nucleoli_Cytoplasm_Ratio_Agonist: University of Pittsburgh U2OS Androgen Receptor-Transcriptional Intermediary Factor 2 (AR-TIF2) Agonism High Content Imaging Assay for Ratio of Nucleoli Translocation and Cytoplasm (AID 2284000; active = hit-call score of the fitted dose curve at least 0.9, where 1 is the maximum;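 also: hits raise the red nucleolar to cytoplasm ratio above vehicle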). A digest of the protocol: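 Primary screen at 20 uM final (0.2% DMSO), then triplicate confirmation and dose-response from 0.195 to 50 uM final (0.5% DMSO). Cells: U2OS with AR-RFP and TIF2-GFP. Endpoint is the nucleoli/cytoplasm red-fluorescence ratio, gain-of-signal vs DMSO.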

A short description of assay [5]: CCTE_Simmons_MITO_basal_resp_rate: CCTE's HepG2 Seahorse XF Respirometric Screening Assay at Basal Respiratory State, Simmons Lab (AID 2284001). The conditions noted are these: actives raise or lower the signal. A digest of the protocol:
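Readout is oxygen consumption rate after test compound injection, measured by Seahorse XF in HepG2 cells. Seven concentrations from 125 nM up to 100 uM final are tested, and activity in either direction is fitted against DMSO.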

The nature of assay [6]: CCTE_Simmons_MITO_inhib_resp_rate: CCTE's HepG2 Seahorse XF Respirometric Screening Assay at Inhibited Respiratory State [full ETC block], Simmons Lab (AID 2284006). The conditions noted are these: actives raise or lower the signal. A digest of the protocol: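 OCR read-out in the inhibited phase following rotenone/antimycin A, after compound and FCCP injections, in HepG2 cells. Seven concentrations (125 nM to 100 uM final), three biological replicates, 6-min cycles over 72 min; DMSO baseline.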

A short description of assay [7]: CCTE_Harrill_HTTr_Viability_MCF7: CCTE's 6-hour Cell Viability Assessment for the High-Throughput Transcriptomics (HTTr) Platform, in MCF-7 cells cultured in DMEM + 10% fetal bovine serum, Harrill Lab (AID 2284010). A digest of the protocol: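 PI exclusion, high-content imaging; 8-pt dilution series, 6 h exposure; bidirectional fit vs DMSO (neg. ctrl/baseline); gain of signal = loss of membrane integrity.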

Assay [8] can be described thus: CCTE_Shafer_MEA_acute_firing_rate_mean: CCTE's Neural Acute Assay for Mean Firing Rate, Shafer Lab (AID 2284009).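 Also: analyzed for loss of signal so actives lower firing rate relative to DMSO.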 A digest of the protocol: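 Spontaneous spiking of primary rat cortical networks, DIV 13/15, 37 C. Compound 0.03-40 uM, n ≥3 wells; 40 min baseline vs 40 min treated. Endpoint fitted in loss-of-signal direction against DMSO.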
The nature of assay [9]: CCTE_Harrill_HTTr_Viability_DMEM_6hr: (Pilot) CCTE's 6-hour Cell Viability Assessment for the High-Throughput Transcriptomics (HTTr) Platform, in MCF-7 cells cultured in DMEM + 10% fetal bovine serum, Harrill Lab (AID 2283973). A digest of the protocol: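 Propidium iodide uptake imaged by high-content analysis after six hours of chemical treatment in an eight-concentration series. Cells: MCF-7 grown in DMEM with 10% fetal bovine serum; DMSO as baseline.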

Assay [10] is described as follows: CCTE_Harrill_HTTr_Viability_DMEM_12hr: (Pilot) CCTE's 12-hour Cell Viability Assessment for the High-Throughput Transcriptomics (HTTr) Platform, in MCF-7 cells cultured in DMEM + 10% fetal bovine serum, Harrill Lab (AID 2283974). A digest of the protocol:
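Propidium iodide dye exclusion imaged by high-content microscopy after 12 h chemical exposure (eight concentrations) of MCF-7 cells grown in DMEM plus 10% FBS; values fitted in both directions relative to DMSO.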

The nature of assay [11]: CCTE_Harrill_HTTr_Viability_DMEM_24hr: (Pilot) CCTE's 24-hour Cell Viability Assessment for the High-Throughput Transcriptomics (HTTr) Platform, in MCF-7 cells cultured in DMEM + 10% fetal bovine serum, Harrill Lab (AID 2283975). A digest of the protocol:
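Pilot study: propidium iodide dye exclusion, imaged by high content microscopy, after 24 h compound exposure (eight concentrations) in MCF-7 cultured in DMEM + 10% fetal bovine serum; DMSO served as negative control and baseline.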

A short description of assay [12]: CCTE_Harrill_HTTr_Viability_PRF_DMEM_6hr: (Pilot) CCTE's 6-hour Cell Viability Assessment for the High-Throughput Transcriptomics (HTTr) Platform, in MCF-7 cells cultured phenol red-free DMEM + 10% charcoal-stripped fetal bovine serum, Harrill Lab (AID 2283976). A digest of the protocol: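 Membrane integrity by high-content imaging of propidium iodide uptake, six hours after dosing with eight concentrations. Cells: MCF-7 grown in phenol red-free DMEM plus 10% charcoal-stripped serum; DMSO serves as baseline for bidirectional fits.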

A short description of assay [13]: CCTE_Harrill_HTTr_Viability_PRF_DMEM_12hr: (Pilot) CCTE's 12-hour Cell Viability Assessment for the High-Throughput Transcriptomics (HTTr) Platform, in MCF-7 cells cultured in phenol red-free DMEM + 10% charcoal-stripped fetal bovine serum, Harrill Lab (AID 2283977). A digest of the protocol:
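Membrane integrity was scored via propidium iodide dye exclusion imaging, fitted in both directions relative to DMSO. Compounds ran as eight-point dilutions for 12 hours on MCF-7 grown in phenol red-free DMEM plus 10% charcoal-stripped serum.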

A short description of assay [14]: CCTE_Harrill_HTTr_Viability_PRF_DMEM_24hr: (Pilot) CCTE's 24-hour Cell Viability Assessment for the High-Throughput Transcriptomics (HTTr) Platform, in MCF-7 cells cultured in phenol red-free DMEM + 10% charcoal-stripped fetal bovine serum, Harrill Lab (AID 2283980). A digest of the protocol: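 Propidium iodide exclusion imaged at 24 h after dosing scores viability; cells were MCF-7 grown in phenol red-free DMEM plus 10% charcoal-stripped serum, tested in eight concentrations, fitted in both directions against DMSO.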

Assay [15] in a line: CCTE_Harrill_HTTr_Apoptosis_DMEM_6hr: (Pilot) CCTE's 6-hour Apoptosis Assessment for the High-Throughput Transcriptomics (HTTr) Platform, in MCF-7 cells cultured in DMEM + 10% fetal bovine serum, Harrill Lab (AID 2283981). A digest of the protocol: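 MCF-7 cells grown in DMEM + 10% FBS were exposed for 6 hours to an eight-point dilution series. CellEvent Caspase 3/7 Green signal was imaged; activity fitted bidirectionally against DMSO.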

Assay [16] is described as follows: CCTE_Harrill_HTTr_Apoptosis_DMEM_12hr: (Pilot) CCTE's 12-hour Apoptosis Assessment for the High-Throughput Transcriptomics (HTTr) Platform, in MCF-7 cells cultured in DMEM + 10% fetal bovine serum, Harrill Lab (AID 2283982). A digest of the protocol: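 Caspase-3/7 activity was measured by high-content imaging (CellEvent Caspase 3/7 Green) after a 12-hour exposure of MCF-7 cells grown in DMEM with 10% FBS. Eight-point concentration series, fitted bidirectionally against vehicle.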

The nature of assay [17]: CCTE_Harrill_HTTr_Apoptosis_DMEM_24hr: (Pilot) CCTE's 24-hour Apoptosis Assessment for the High-Throughput Transcriptomics (HTTr) Platform, in MCF-7 cells cultured in DMEM + 10% fetal bovine serum, Harrill Lab (AID 2283983). A digest of the protocol: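 Caspase-3/7 activity read by high-content imaging (CellEvent Green reagent) 24 h after dosing. MCF-7 cells grown in DMEM with 10% FBS received an eight-point concentration series; fits were bidirectional versus DMSO.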

A short description of assay [18]: CCTE_Harrill_HTTr_Apoptosis_PRF_DMEM_6hr: (Pilot) CCTE's 6-hour Apoptosis Assessment for the High-Throughput Transcriptomics (HTTr) Platform, in MCF-7 cells cultured phenol red-free DMEM + 10% charcoal-stripped fetal bovine serum, Harrill Lab (AID 2283984). A digest of the protocol:
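Caspase-3/7 activity (CellEvent Green) read by high-content imaging 6 h after dosing, eight concentrations. Cells: MCF-7, phenol red-free DMEM with 10% charcoal-stripped serum. Curves fit both directions against DMSO.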

A short description of assay [19]: CCTE_Harrill_HTTr_Apoptosis_PRF_DMEM_24hr: (Pilot) CCTE's 24-hour Apoptosis Assessment for the High-Throughput Transcriptomics (HTTr) Platform, in MCF-7 cells cultured in phenol red-free DMEM + 10% charcoal-stripped fetal bovine serum, Harrill Lab (AID 2283986). A digest of the protocol:
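Eight concentrations tested for 24 h on MCF-7 grown in charcoal-stripped serum, phenol red-free DMEM. High content imaging of CellEvent Caspase 3/7 Green signal gives apoptosis read-out, fitted both ways relative to DMSO.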

Chain of Nucleoli Translocation, AR (gene 367) (P10275 whole entry, looked up): as above

`NC(=O)N1C(=O)C(C(=O)c2cc(Cl)cs2)c2cc(F)c(Cl)cc21` (stereo unspecified): the AC50 in the assay on DIO1 (gene 1733) is 37.4 µM (active); in [5], 5.91 µM (active). For the same molecule, the call in assay [1], in assay [2], in [3], in assay [4], in assay [6] and in [7] was inactive.

On to `ClC1=C(Cl)C(Cl)(Cl)C(Cl)=C1Cl`, for which the concentration at half-maximal activity (AC50) with DIO1 (gene 1733) was 78.5 µM (active). Further, the result in assay [7] was inactive.

Regarding `CC[C@H](c1ccc(O)cc1)[C@@H](CC)c1ccc(O)cc1`, the AC50 in assay [1] is 50 µM (active); in assay [2], 50 µM (active); in [4], 50 µM (active); in assay [5], 20.8 µM (active); in assay [6], 40.4 µM (active). The result in assay [3], in assay [8] and in [7] was inactive.

Consider `CC(C)(C)c1cc(C(C)(C)C)c(O)c(C(C)(C)C)c1`, for which the molecule was called inactive in assay [8].

As to `CCC(=C(c1ccc(O)cc1)c1ccc(OCCN(C)C)cc1)c1ccccc1`, the AC50 in assay [9] was 79 µM (active); in assay [10], 63.6 µM (active); in [11], 69.4 µM (active); in assay [12], 69.8 µM (active); in [13], 73.1 µM (active); in [14], 63.6 µM (active). The AC50 was 81.2 µM (active) in [15]; 84 µM (active) in [16]; 82.6 µM (active) in assay [17]; 76.1 µM (active) in [18]; 80.8 µM (active) in assay [19]; 46.5 µM (active) in the assay with DIO1 (gene 1733). The AC50 in [2] was 22.5 µM (active); in assay [4], 26.2 µM (active). In addition, the outcome in assay [1], in [3], in assay [8] and in assay [7] was inactive.

On to `CN1CCN(c2ccccc2/C=C2\SCCN(c3ccc(Cl)c(Cl)c3)C2=O)CC1`, for which the call in assay [5] and in [6] was inactive. Besides, the AC50 in assay [8] was 10.5 µM (active); in [7] it was 73.7 µM (active).
